# Measurements: the supplement of paper PMC10849652
# Of roughly 7,900 targets only a part is listed; those with a hit were picked by preference. About 0.6% of all pairs of compound and target were hits. Unmarked numbers belong to inactive results.
# Assays:
# Test in all cases: log2 fold change, soluble protein after heating vs DMSO (PISA); higher = thermal stabilisation; K562 cells, 10 uM, 30 min; active = over 0.2 and 3.5 SD of the protein, either way, in both replicates (recomputed)
# [1] = compound: CS(=O)(=O)c1ccc(-c2cnc(N)c(C(=O)Nc3ccccc3)n2)cc1
# Outline: (§1)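 Quantification of soluble protein used TMTpro 16plex LC-MS/MS, with channel sums equalised. Samples were the supernatant after 21,000xg for 90 min of pooled aliquots from K562 cells (2×10^6 cells/mL) treated with 10 μM compound for 30 min, heated for 3 min over 48°C-58°C, and extracted in PBS with 0.5% NP-40 at 4°C. Values, from duplicates, describe thermal stability against control samples on a log2 fold-change scale.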
# crizotinib = compound: C[C@@H](Oc1cc(-c2cnn(C3CCNCC3)c2)cnc1N)c1c(Cl)ccc(F)c1Cl [crizotinib]
# Outline: as §1
# [2] = compound: C[C@@H]1COCCN1C2=NC(=NC(=C2)C3(CC3)S(=O)(=O)C)C4=C5C=CNC5=CC=C4
# Outline: as §1
# [3] = compound: C[C@H](C1=CC=C(C=C1)C(=O)NC2=C3C=CNC3=NC=C2)N
# Outline: as §1
# duvelisib = compound: C[C@H](Nc1ncnc2nc[nH]c12)c1cc2cccc(Cl)c2c(=O)n1-c1ccccc1 [duvelisib]
# Outline: as §1
# gandotinib = compound: Cc1cc(Nc2cc(CN3CCOCC3)c3nc(C)c(Cc4ccc(Cl)cc4F)n3n2)n[nH]1 [gandotinib]
# Outline: as §1
# tozasertib = compound: Cc1cc(Nc2cc(N3CCN(C)CC3)nc(Sc3ccc(NC(=O)C4CC4)cc3)n2)n[nH]1 [tozasertib]
# Outline: as §1
# [4] = compound: Cc1cc(SCc2sc(-c3ccc(C(F)(F)F)cc3)nc2C)ccc1OCC(=O)O
# Outline: as §1
# doramapimod = compound: Cc1ccc(-n2nc(C(C)(C)C)cc2NC(=O)Nc2ccc(OCCN3CCOCC3)c3ccccc23)cc1 [doramapimod]
# Outline: as §1
# ispinesib = compound: Cc1ccc(C(=O)N(CCCN)[C@@H](c2nc3cc(Cl)ccc3c(=O)n2Cc2ccccc2)C(C)C)cc1 [ispinesib]
# Outline: as §1
# Chain of UniProt Q8N4C8 (Q8N4C8 whole entry, looked up): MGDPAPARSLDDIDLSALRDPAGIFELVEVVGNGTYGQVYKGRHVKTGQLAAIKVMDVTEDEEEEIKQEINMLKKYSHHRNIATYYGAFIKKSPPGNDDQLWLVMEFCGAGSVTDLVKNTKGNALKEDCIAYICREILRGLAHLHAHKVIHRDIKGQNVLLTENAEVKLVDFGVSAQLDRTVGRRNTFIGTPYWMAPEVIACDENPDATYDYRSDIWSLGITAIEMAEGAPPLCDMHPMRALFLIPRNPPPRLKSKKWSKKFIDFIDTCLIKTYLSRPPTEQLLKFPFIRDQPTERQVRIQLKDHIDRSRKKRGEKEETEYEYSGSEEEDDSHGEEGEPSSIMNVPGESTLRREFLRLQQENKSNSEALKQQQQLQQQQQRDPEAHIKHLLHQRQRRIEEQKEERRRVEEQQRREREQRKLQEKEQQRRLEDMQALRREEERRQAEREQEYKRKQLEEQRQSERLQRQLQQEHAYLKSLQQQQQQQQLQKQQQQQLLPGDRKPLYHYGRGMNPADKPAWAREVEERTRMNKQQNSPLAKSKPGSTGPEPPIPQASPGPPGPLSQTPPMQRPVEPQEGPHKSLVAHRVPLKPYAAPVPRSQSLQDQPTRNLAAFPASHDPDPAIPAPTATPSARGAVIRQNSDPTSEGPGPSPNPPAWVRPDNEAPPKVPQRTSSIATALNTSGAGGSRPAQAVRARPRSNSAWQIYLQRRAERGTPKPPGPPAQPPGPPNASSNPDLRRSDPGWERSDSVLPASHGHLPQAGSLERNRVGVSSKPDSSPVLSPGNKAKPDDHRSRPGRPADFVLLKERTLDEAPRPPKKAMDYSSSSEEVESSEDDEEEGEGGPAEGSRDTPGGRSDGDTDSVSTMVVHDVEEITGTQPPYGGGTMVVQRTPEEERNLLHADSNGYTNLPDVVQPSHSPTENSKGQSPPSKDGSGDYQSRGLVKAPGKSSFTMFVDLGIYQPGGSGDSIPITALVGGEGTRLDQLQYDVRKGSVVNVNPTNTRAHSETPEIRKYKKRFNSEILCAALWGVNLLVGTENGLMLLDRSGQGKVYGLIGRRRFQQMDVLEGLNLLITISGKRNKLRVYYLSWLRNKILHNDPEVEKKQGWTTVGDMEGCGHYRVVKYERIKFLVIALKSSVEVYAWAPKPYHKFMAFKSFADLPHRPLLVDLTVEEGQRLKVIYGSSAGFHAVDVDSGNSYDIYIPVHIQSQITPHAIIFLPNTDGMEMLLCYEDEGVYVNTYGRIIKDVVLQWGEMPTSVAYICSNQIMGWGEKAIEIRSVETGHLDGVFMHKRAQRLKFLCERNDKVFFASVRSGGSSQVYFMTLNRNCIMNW
# Chain of UniProt P22059 (P22059 whole entry, looked up): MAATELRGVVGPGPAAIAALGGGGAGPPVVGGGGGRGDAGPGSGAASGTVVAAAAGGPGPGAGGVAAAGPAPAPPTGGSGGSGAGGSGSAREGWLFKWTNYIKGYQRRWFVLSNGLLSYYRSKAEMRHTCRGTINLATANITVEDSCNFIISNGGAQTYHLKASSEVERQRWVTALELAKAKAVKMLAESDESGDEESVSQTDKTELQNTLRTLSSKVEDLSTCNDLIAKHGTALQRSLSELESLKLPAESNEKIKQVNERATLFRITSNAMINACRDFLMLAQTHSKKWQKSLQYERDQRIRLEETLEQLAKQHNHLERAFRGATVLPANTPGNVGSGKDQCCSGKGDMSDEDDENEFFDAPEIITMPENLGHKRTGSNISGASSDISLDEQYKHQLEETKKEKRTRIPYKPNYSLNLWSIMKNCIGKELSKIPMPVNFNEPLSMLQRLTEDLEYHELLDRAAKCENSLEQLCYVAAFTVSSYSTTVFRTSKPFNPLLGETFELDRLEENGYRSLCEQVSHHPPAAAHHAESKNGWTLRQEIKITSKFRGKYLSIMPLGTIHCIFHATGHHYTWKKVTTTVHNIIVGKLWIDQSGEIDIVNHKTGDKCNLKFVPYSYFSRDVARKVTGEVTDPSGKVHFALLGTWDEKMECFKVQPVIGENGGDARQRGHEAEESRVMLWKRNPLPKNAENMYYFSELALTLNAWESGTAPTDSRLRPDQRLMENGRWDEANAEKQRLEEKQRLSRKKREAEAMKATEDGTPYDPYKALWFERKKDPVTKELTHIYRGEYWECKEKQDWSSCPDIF
# Chain of UniProt P56556 (P56556 whole entry, looked up): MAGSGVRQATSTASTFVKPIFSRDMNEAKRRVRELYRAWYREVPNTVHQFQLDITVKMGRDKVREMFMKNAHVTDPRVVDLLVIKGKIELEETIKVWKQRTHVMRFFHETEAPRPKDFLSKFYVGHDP
# Chain of UniProt Q9BV86 (Q9BV86 whole entry, looked up): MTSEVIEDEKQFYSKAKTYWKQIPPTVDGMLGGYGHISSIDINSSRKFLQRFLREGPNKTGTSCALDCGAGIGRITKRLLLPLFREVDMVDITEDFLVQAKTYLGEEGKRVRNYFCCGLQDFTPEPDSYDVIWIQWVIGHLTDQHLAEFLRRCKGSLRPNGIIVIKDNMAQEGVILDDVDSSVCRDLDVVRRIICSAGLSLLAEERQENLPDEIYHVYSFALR
# Chain of UniProt P49914 (P49914 whole entry, looked up): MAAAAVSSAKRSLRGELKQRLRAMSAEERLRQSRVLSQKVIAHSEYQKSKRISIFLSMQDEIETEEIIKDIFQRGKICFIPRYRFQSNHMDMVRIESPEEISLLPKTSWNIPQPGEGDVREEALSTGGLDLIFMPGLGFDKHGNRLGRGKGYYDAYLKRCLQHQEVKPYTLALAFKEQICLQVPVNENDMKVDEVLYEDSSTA
# Chain of UniProt Q9NZT2 (Q9NZT2 whole entry, looked up): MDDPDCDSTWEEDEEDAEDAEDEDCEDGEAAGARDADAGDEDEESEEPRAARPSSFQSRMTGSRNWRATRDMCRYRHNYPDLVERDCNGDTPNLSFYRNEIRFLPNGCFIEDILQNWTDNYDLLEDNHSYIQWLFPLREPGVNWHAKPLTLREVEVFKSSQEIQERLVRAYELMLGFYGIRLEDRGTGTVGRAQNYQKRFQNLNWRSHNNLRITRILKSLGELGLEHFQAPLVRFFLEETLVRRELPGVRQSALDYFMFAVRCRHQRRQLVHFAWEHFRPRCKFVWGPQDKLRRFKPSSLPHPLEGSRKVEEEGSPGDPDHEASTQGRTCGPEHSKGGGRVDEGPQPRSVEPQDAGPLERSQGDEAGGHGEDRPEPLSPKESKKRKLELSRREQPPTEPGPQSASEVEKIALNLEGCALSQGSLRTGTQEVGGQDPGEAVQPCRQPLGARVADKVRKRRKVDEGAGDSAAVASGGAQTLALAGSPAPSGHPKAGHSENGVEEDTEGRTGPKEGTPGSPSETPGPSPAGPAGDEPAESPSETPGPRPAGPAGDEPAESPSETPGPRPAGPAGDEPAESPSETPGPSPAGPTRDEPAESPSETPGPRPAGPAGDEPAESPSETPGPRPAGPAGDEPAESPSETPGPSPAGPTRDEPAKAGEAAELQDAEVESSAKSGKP
# Chain of UniProt P43246 (P43246 whole entry, looked up): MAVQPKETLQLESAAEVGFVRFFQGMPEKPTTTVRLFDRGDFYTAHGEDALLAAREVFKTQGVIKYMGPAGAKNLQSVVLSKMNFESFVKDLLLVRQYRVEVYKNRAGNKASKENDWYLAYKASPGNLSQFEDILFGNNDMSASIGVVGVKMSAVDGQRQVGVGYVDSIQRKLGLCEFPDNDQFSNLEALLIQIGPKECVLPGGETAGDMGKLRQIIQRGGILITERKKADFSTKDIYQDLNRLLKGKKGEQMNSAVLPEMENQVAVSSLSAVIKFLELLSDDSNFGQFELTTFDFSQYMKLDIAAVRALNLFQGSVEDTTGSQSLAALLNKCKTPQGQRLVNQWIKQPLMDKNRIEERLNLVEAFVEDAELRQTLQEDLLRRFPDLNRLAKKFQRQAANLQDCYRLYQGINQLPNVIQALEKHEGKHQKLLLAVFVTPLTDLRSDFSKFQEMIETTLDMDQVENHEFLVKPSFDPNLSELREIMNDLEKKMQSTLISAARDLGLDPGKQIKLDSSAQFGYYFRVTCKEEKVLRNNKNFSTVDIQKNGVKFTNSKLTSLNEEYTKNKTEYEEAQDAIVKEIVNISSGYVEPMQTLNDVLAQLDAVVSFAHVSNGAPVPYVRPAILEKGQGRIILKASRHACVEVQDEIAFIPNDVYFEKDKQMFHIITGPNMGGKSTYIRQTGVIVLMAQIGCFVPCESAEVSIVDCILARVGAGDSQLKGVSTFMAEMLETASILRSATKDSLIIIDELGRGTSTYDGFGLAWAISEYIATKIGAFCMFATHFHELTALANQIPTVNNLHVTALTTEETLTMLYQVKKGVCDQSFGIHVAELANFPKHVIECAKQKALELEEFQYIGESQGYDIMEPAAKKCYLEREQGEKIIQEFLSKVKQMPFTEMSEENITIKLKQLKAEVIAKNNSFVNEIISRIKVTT
# Chain of UniProt Q7L1V2 (Q7L1V2 whole entry, looked up): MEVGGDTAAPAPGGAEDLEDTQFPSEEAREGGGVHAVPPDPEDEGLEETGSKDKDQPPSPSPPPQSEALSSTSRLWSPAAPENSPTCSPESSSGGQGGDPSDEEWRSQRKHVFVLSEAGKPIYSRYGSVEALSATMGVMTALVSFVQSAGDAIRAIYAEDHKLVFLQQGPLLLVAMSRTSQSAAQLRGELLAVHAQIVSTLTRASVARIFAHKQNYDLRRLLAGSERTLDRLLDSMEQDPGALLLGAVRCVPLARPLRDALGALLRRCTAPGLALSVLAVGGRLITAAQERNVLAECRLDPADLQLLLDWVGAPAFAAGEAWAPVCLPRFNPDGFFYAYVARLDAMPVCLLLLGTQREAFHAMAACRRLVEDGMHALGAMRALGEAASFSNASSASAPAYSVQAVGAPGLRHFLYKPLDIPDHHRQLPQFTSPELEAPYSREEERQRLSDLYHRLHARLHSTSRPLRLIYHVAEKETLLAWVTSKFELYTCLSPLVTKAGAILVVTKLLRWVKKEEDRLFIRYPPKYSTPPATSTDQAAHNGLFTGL
# Chain of UniProt Q86WQ0 (Q86WQ0 whole entry, looked up): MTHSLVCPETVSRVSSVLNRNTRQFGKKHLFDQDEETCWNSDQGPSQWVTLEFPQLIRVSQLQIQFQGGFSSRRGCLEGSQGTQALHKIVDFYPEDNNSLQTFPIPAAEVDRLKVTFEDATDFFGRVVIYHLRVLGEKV
Target,log2 fold change [1],log2 fold change (crizotinib),log2 fold change [2],log2 fold change [3],log2 fold change (duvelisib),log2 fold change (gandotinib),log2 fold change (tozasertib),log2 fold change [4],log2 fold change (doramapimod),log2 fold change (ispinesib)
NSMCE2 (UniProt Q96MF7),0.001,0.051,-0.038,-0.024,-0.011,-0.131,0.043,-0.042,0.004,0.044
MON1B (UniProt Q7L1V2),0.006,-0.342 (active),0.069,-0.001,-0.02,-0.106,-0.018,0.005,0.022,-0.102
NOP58 (UniProt Q9Y2X3),0.006,0.047,-0.061,0.242,0.004,0.121,0.025,-0.001,0.098,0.103
NR2C2AP isoform 2 (UniProt Q86WQ0),0.085,0.011,0.138,0.025,0.044,-0.035,0.08,0.01,-0.17,0.285 (active)
MKNK1 (UniProt Q9BUB5),0.038,-0.082,-0.039,0.31 (active),0.031,0.038,0.085,0.057,0.054,-0.03
MON2 isoform 5 (UniProt Q7Z3U7),0.044,-0.065,0.081,0.033,0.173,-0.105,0.011,0.171,0.077,-0.055
NTMT1 (UniProt Q9BV86),0.128,0.039,0.074,-0.029,0.054,0.093,0.067,0.021,0.071,0.02
MINK1 (UniProt Q8N4C8),0.032,-0.207,-0.038,-0.067,0.022,-0.024,-0.149,0.073,-0.035,-0.032
MTOR (UniProt P42345),0.003,-0.23,0.08,0.06,0.025,-0.138,0.044,0.024,0.001,-0.184
NDUFA9 (UniProt Q16795),0.007,-0.139,0.079,0.022,0.006,-0.115,-0.038,0.052,-0.031,-0.122
NNT (UniProt Q13423),0.031,0.032,0.047,-0.06,0.025,-0.246 (active),0.015,-0.006,-0.023,0.02
NDUFS4 (UniProt O43181),-0.035,-0.089,-0.027,0.086,-0.086,0.164,-0.098,-0.058,0.018,-0.216
OPHN1 (UniProt O60890),0.011,-0.06,0.107,0.14,0.103,-0.636 (active),-0.035,-0.21,0.26,0.018
NSMCE4A (UniProt Q9NXX6),0.038,0.072,-0.055,-0.009,0.119,0.144,0.086,0.054,0.047,0.062
MRPL46 (UniProt Q9H2W6),0.042,0.039,-0.019,0.186,-0.024,0.026,-0.031,0.054,0.06,-0.157
MTHFS (UniProt P49914),0.103,-0.026,0.117,-0.098,-0.023,-0.021,0,0.037,0.013,0.046
OSBPL8 (UniProt Q9BZF1),0.019,-0.179,-0.043,0.219,-0.207,-0.105,0.089,0.103,0.078,-0.433
OGFR (UniProt Q9NZT2),0.074,-0.067,0.034,0.19,-0.016,-0.058,0.021,0.133,0.082,-0.068
NOL7 (UniProt Q9UMY1),-0.054,0.065,-0.661,0.415,-0.201,0.124,-0.001,0.003,0.187,-0.052
NT5DC1 (UniProt Q5TFE4),0.045,0.071,0.046,-0.052,0.05,0.019,0.004,-0.038,-0.018,0.037
NR2C2 isoform 2 (UniProt P49116),0.016,0.063,0.054,-0.076,0.066,-0.047,0.081,0.022,0.011,0.009
MRPS12 (UniProt O15235),0.046,-0.075,0.015,0.311,-0.058,0.063,0.011,0.022,0.003,-0.65 (active)
MRPS10 (UniProt P82664),0.028,0.005,-0.033,0.08,-0.005,0.019,0.002,0.002,0.029,-0.265 (active)
MND1 (UniProt Q9BWT6),0,-0.217,0.005,0.018,0.016,-0.076,-0.152,-0.024,0.009,-0.184
MSH2 (UniProt P43246),0.057,0.04,0.056,-0.038,0.08,-0.02,0.072,0.117,-0.067,0.09
NOLC1 isoform 2 (UniProt Q14978),-0.019,-0.135,0.141,-0.154,-0.043,-0.023,-0.032,-0.038,0.047,0.179
NDUFA6 (UniProt P56556),0.012,-0.044,0.172,-0.078,0.017,-0.22,-0.009,0.098,-0.004,0
OSBP (UniProt P22059),-0.015,0.057,0.025,-0.043,0.074,-0.025,-0.009,0.016,-0.028,0.216 (active)
MTMR14 (UniProt Q8NCE2),0.033,0.069,-0.054,0.014,0.048,0.144,0.046,0.079,-0.03,0.061
NFE2 (UniProt Q16621),-0.006,-0.052,-0.001,-0.031,0.008,-0.091,0.077,-0.015,0.049,0.033
